Compounds without any hit were thinned out: in the full panel of roughly 79,000, 15% have a hit. Active and inactive are the calls of the source. No stated cut-off is given here; in the data, active means growth inhibition above about 70%; inactive means the rest.
Assays:
[1] = NCI Yeast Anticancer Drug Screen. Data for the rad50 strain (AID 155);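 further: 0% = growth of vehicle-only cultures of the same strain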; conditions: S. cerevisiae rad50 strain growth inhibition; at 50.0 µM; active compounds read high
Method in brief: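 Growth of the mutant yeast was measured after compound exposure and referenced to vehicle-treated cultures.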

[2] = NCI Yeast Anticancer Drug Screen. Data for the mec2-1 strain (AID 157); conditions: S. cerevisiae mec2-1 strain, at 50.0 µM, active compounds read high
Method in brief: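 Compounds were applied to mec2-1 yeast cells. Their growth was then compared with that of vehicle-treated cultures to give growth inhibition.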

[3] = NCI Yeast Anticancer Drug Screen. Data for the sgs1 mgt1 strain (AID 161);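 further: 0% = growth of cultures given vehicle only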; conditions: S. cerevisiae sgs1 mgt1 strain, at 50.0 µM, active compounds read high
Method in brief: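 Yeast cells carrying a defined DNA-repair defect were exposed to test compounds. Growth inhibition was measured relative to vehicle-treated controls.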

[4] = NCI Yeast Anticancer Drug Screen. Data for the cln2 rad14 strain (AID 165);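 further: 0% = growth equal to vehicle treated cultures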; conditions: S. cerevisiae cln2 rad14 strain, at 50.0 µM, active compounds read high
Method in brief: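 Strain: cln2 rad14 yeast, altered in cell cycle control and DNA damage repair. Read-out: growth inhibition vs vehicle.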

[5] = NCI Yeast Anticancer Drug Screen. Data for the bub3 strain (AID 167); conditions: S. cerevisiae bub3 mutant strain, at 50.0 µM, active compounds read high
Method in brief: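 Whole-cell yeast assay. The mutant strain was incubated with compounds, and growth inhibition was determined by comparison with vehicle-treated cells.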

[6] = NCI Yeast Anticancer Drug Screen. Data for the mlh1 rad18 strain (AID 175); conditions: S. cerevisiae mlh1 rad18 strain growth inhibition; at 50.0 µM; active compounds read high
Method in brief: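 A repair-deficient yeast strain is exposed to test compound, and growth is scored relative to vehicle-treated controls.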

Row | SMILES | growth inhibition [1] | growth inhibition [2] | growth inhibition [3] | growth inhibition [4] | growth inhibition [5] | growth inhibition [6]
1 | O=C(CCCCCCCCC(=O)NC1CCCCC1)NC1CCCCC1 | -13.2% (inactive) | -26.5% (inactive) | -21.6% (inactive) | -20.8% (inactive) | -19% (inactive) | -5.4% (inactive)
2 | O=S1(=O)NC(=NC2CCCC2)c2ccccc21 | 0.7% (inactive) | -12.4% (inactive) | -3.55% (inactive) | -35.8% (inactive) | -7.75% (inactive) | 1.15% (inactive)
3 | BrC1CCC(Br)CC1 (stereo unspecified) | 7.1% (inactive) | -11.1% (inactive) | -8.45% (inactive) | -12.9% (inactive) | -2.3% (inactive) | -9.7% (inactive)
4 | COc1ccc(C2CC(=O)C(C(=O)OC3CCCCC3)C2c2ccc(OC)cc2)cc1 (stereo unspecified) | 13.9% (inactive) | 16.2% (inactive) | 15.8% (inactive) | 28.1% (inactive) | -3.25% (inactive) | 19.5% (inactive)
5 | O=C1c2ccccc2C(=O)N1c1cccc2ccccc12 | 51.4% (inactive) | 8.2% (inactive) | 26.6% (inactive) | -19.4% (inactive) | 55.7% (inactive) | 62% (inactive)
6 | CN1CCC(=O)C(c2ccccc2)(c2ccccc2)CC1 | -8% (inactive) | -8.6% (inactive) | 3.45% (inactive) | -24.9% (inactive) | 28.4% (inactive) | -26.7% (inactive)
7 | CCOC(=O)c1c(Br)c(-c2ccc([N+](=O)[O-])cc2)c(Br)n1C | 11.4% (inactive) | -7.4% (inactive) | -0.15% (inactive) | -0.15% (inactive) | -2.1% (inactive) | -5.2% (inactive)
8 | CC(C)(Br)C(=O)N1CCN(C(c2ccccc2)c2ccccc2)CC1 | 3.15% (inactive) | 8.2% (inactive) | 2.3% (inactive) | -0.15% (inactive) | -0.3% (inactive) | 14.7% (inactive)
9 | O=C1NC(=O)N(C(F)(F)F)C(F)(F)N1C(F)(F)F | 1.25% (inactive) | 4.55% (inactive) | 3.75% (inactive) | 30.9% (inactive) | 5.8% (inactive) | 23.1% (inactive)
10 | CCOP(=O)(c1ccccc1)C(C)C (stereo unspecified) | -7.85% (inactive) | -0.5% (inactive) | -1.7% (inactive) | -40% (inactive) | -0.65% (inactive) | -0.2% (inactive)
11 | O=S(=O)(c1ccccc1)c1ccc(CBr)cc1 | 16.1% (inactive) | 1.85% (inactive) | -10.4% (inactive) | 17.5% (inactive) | -2.55% (inactive) | -8.9% (inactive)
12 | CCN(CC)c1ccc(-c2ccccc2)cc1 | 28.1% (inactive) | 5.4% (inactive) | -8.45% (inactive) | -69.4% (inactive) | 2.9% (inactive) | 8.5% (inactive)
13 | Cc1cc2nc(N3CCOCC3)n(C3OC(CO)C(O)C3O)c2cc1C (stereo unspecified) | -6.6% (inactive) | 5.75% (inactive) | 23.2% (inactive) | 1.55% (inactive) | -8.95% (inactive) | 3.95% (inactive)
14 | Cc1cc(-c2ccccc2)cc(C[n+]2ccccc2)[n+]1-c1ccccn1 | 12.8% (inactive) | 6.2% (inactive) | 9.2% (inactive) | -3.8% (inactive) | 2.2% (inactive) | 18.9% (inactive)
15 | COc1ccc(C2COc3c(ccc(OC)c3OC)C2=O)cc1OC (stereo unspecified) | -20.7% (inactive) | -1% (inactive) | -1.2% (inactive) | -6.5% (inactive) | -0.5% (inactive) | -18.5% (inactive)
16 | CC1(Br)CP(=O)(c2ccccc2)CC1Br (stereo unspecified) | -9.2% (inactive) | -11.9% (inactive) | 9.5% (inactive) | -24.4% (inactive) | 21.1% (inactive) | -6% (inactive)
17 | CC(O)(C1CC1)C(C(=O)O)c1ccccc1 (stereo unspecified) | -15.4% (inactive) | -6.85% (inactive) | 1.9% (inactive) | -26.7% (inactive) | 1.55% (inactive) | 10.6% (inactive)
18 | CCOC(=O)/C(=C\c1ccc(OCc2ccccc2)c(OC)c1)C(=O)c1ccccc1 | 15.6% (inactive) | -9.55% (inactive) | 8.3% (inactive) | -5.15% (inactive) | -13.4% (inactive) | -15.3% (inactive)
19 | Clc1c(Cl)c(Cl)c(CSCc2c(Cl)c(Cl)c(Cl)c(Cl)c2Cl)c(Cl)c1Cl | -16.2% (inactive) | -7% (inactive) | -12.2% (inactive) | -31.9% (inactive) | 2.1% (inactive) | -13.3% (inactive)
20 | COc1c2ccoc2nc2c(O)c3c(c(CC=C(C)C)c12)OCO3 | -6.65% (inactive) | -7% (inactive) | -4.7% (inactive) | 16.2% (inactive) | -4.9% (inactive) | -2.95% (inactive)
21 | Clc1ccc(C2OCCCO2)cc1 | -21.1% (inactive) | 7.8% (inactive) | -9.7% (inactive) | 10.2% (inactive) | -8.4% (inactive) | -1.65% (inactive)

Row | SMILES | growth inhibition [1] | growth inhibition [2] | growth inhibition [3] | growth inhibition [4] | growth inhibition [5] | growth inhibition [6]
22 | O=C(c1cccc(F)c1)c1ccccc1Cc1ccccc1 | -4.45% (inactive) | 4.2% (inactive) | -8.05% (inactive) | 19.4% (inactive) | -3.1% (inactive) | -11.4% (inactive)
23 | COc1cc2c(c(OC)c1OC)-c1ccc(OC)c(=O)cc1C(NC(=O)c1ccc(N=[N+]=[N-])cc1)CC2 (stereo unspecified) | 51.4% (inactive) | 74.8% (active) | 8.5% (inactive) | -4.7% (inactive) | -4.6% (inactive) | 87.3% (active)
24 | O=S1(=O)CS(=O)(=O)OCCO1 | 26.2% (inactive) | 6.8% (inactive) | 14.7% (inactive) | 31.9% (inactive) | 10.7% (inactive) | 16.8% (inactive)
25 | C=CS(=O)(=O)CCCCCCCCCCCCCCCCCC | -2.35% (inactive) | 10.7% (inactive) | -18.4% (inactive) | -12.8% (inactive) | 5.3% (inactive) | 8.9% (inactive)
26 | NCCSS(=O)(=O)CCN | -17.4% (inactive) | -4.6% (inactive) | 18.4% (inactive) | -18.4% (inactive) | 1.95% (inactive) | 3.4% (inactive)
27 | CS(=O)(=O)OC1C(OCc2ccccc2)OC(CO)C(O)C1O (stereo unspecified) | -6.1% (inactive) | 2.15% (inactive) | -10.1% (inactive) | -55.6% (inactive) | -1.6% (inactive) | 0.55% (inactive)
28 | CC1(C)CC2=C(Sc3ccccc3N2)C(=O)C1C(=O)C(=O)Nc1cccc([N+](=O)[O-])c1 (stereo unspecified) | -22.1% (inactive) | -22.8% (inactive) | -11.7% (inactive) | -35.9% (inactive) | 2% (inactive) | 1.1% (inactive)
29 | c1ccc(Cc2[nH]nc(-c3ccccc3)c2N=Nc2ccccc2)cc1 | 5.55% (inactive) | -34.9% (inactive) | 2.65% (inactive) | -16.4% (inactive) | 8.45% (inactive) | -6.1% (inactive)
30 | CC(C)CNC(=O)Cn1c2c(c3ccccc31)CCCC2 | -4.5% (inactive) | -32.7% (inactive) | 1.4% (inactive) | 3.75% (inactive) | -14.8% (inactive) | -10.8% (inactive)
31 | O=C1CCCc2[nH]c(=O)ccc21 | 13% (inactive) | -3.1% (inactive) | 0% (inactive) | -7.95% (inactive) | 0.3% (inactive) | 9.9% (inactive)
32 | O=C(OCC(F)(F)C(F)(F)C(F)(F)C(F)(F)C(F)(F)C(F)F)OCC(F)(F)C(F)(F)C(F)(F)C(F)(F)C(F)(F)C(F)F | 0.1% (inactive) | 9.05% (inactive) | -5.45% (inactive) | -3.65% (inactive) | -0.6% (inactive) | 0.95% (inactive)
33 | C=C(CN(C)C)C(=O)c1ccccc1OC | 35.7% (inactive) | 30.1% (inactive) | 44.8% (inactive) | -25.9% (inactive) | 35.3% (inactive) | 18.8% (inactive)
34 | CC(=O)NC(CCC(=O)C=[N+]=N)C(=O)O (stereo unspecified) | 18.4% (inactive) | -14.7% (inactive) | 33.5% (inactive) | 14.1% (inactive) | 23.8% (inactive) | 12.6% (inactive)
35 | CCOC(=O)c1nc2ccc(OC)cc2c2c1Cc1ccccc1-2 | -8.55% (inactive) | -20.9% (inactive) | -22.1% (inactive) | 8.3% (inactive) | 0.55% (inactive) | -24.4% (inactive)
36 | Nc1nnc(-c2ccccc2)o1 | 9.85% (inactive) | -4.8% (inactive) | 4.05% (inactive) | -19.9% (inactive) | 4.8% (inactive) | 3.35% (inactive)
37 | CC(Cc1ccccc1)NN (stereo unspecified) | 14.8% (inactive) | 9.55% (inactive) | 16.5% (inactive) | 5.65% (inactive) | 10.4% (inactive) | 9.4% (inactive)
38 | CC#CC(C)(C)N(C)C | -16.6% (inactive) | -8.45% (inactive) | -8.75% (inactive) | -21.4% (inactive) | 12.8% (inactive) | 14.1% (inactive)
39 | CC(=O)NNc1nc(C)c(C(/C=C/c2ccc(Cl)cc2)=N/NC(=S)NN)s1 | 34.1% (inactive) | 20.4% (inactive) | 45% (inactive) | 15.8% (inactive) | 11.8% (inactive) | 9.75% (inactive)
40 | CCCCCC/C=N\OC(N)=O | 12.9% (inactive) | 15.2% (inactive) | -4.9% (inactive) | -12.9% (inactive) | 3.35% (inactive) | 11.8% (inactive)
41 | ON(C(=NCc1ccccc1)c1ccccc1)c1ccccc1 | 2.25% (inactive) | 10.6% (inactive) | 9.65% (inactive) | -17.4% (inactive) | 12.4% (inactive) | 14.7% (inactive)
